# Compound activity: PubChem BioAssay, National Center for Advancing Translational Sciences (NCATS)
# Rows were chosen to be rich in hits. Some 5.9% of all compounds tested hit in one or more screens of this group.
# RORgamma inh – qHTS for inhibitors of ROR gamma transcriptional activity | Drosophila S2 Gal4-RORgamma UAS-luciferase reporter, 20 h | Nuclear receptor ROR-gamma (Mus musculus), P51450 | Potency, µM (series often up to 53.6 µM), inactives show top-dose activity change, negative = inhibition, actives largely listed as inhibitors | hit rate 5.4% among 310,000; also: potency is read from the fitted curve at half-maximal effect; nearly all actives have a fitted effect of over 60% in size
#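 In this cell-based reporter format, copper sulfate (700 uM final) drives Gal4–ROR gamma fusion expression from a metallothionein promoter in Drosophila Schneider cells; compounds preincubated 1 hr, reporter read after 20 hr at ambient temperature.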
# TrxR1 substrate – qHTS Assay for Substrates of Mammalian Selenoprotein Thioredoxin Reductase 1 (TrxR1): qHTS; Thioredoxin reductase 1, cytoplasmic (Rattus norvegicus), O89049; AID 588456, 2011; hit rate 0.01% among 390,000; purified TrxR1 substrate turnover, NADPH consumption readout; Potency, µM (highest dose often 114 µM), for inactives: top-dose activity change, negative = substrate turnover; also: potency is read from the fitted curve at half-maximal effect; nearly all actives have a fitted effect of over 50% in size
# Target sequence (O89049 whole entry, looked up): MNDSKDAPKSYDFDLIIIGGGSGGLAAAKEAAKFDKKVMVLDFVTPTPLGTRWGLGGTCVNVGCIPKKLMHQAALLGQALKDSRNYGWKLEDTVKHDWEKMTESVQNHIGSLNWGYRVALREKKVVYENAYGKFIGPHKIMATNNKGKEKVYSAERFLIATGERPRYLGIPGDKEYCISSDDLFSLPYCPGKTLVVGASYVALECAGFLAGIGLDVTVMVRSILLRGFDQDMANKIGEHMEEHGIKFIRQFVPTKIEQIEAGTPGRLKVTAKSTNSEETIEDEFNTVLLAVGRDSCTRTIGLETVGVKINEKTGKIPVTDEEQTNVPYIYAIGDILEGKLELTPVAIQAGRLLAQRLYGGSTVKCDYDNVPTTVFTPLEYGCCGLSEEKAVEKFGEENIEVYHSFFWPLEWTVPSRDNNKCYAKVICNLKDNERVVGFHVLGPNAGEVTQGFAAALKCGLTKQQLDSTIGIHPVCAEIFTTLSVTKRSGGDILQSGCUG
#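 Rat TrxR1, dispensed at 90 nM, was prereduced with 400 uM NADPH (final) for 5 min at ~22 deg C, then incubated with compound 15 min before 400 uM selenite. A first-read NADPH fluorescence drop versus no-compound background flagged substrates.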
# TrxR1 inh – qHTS Assay for Inhibitors of Mammalian Selenoprotein Thioredoxin Reductase 1 (TrxR1): qHTS | Thioredoxin reductase 1, cytoplasmic (Rattus norvegicus), O89049 | recombinant rTrxR1, NADPH fluorescence consumption, selenite substrate | Potency, µM (top dose mostly 114 µM), without a hit: top-dose activity change, negative = inhibition, usual class: inhibitors | hit rate 1% among 390,000 | AID 588453, 2011; also: potency is read from the fitted curve at half-maximal effect; nearly all actives have a fitted effect of over 65% in size
#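 Rat TrxR1 (90 nM in the dispensed reagent) was pre-reduced with 400 uM NADPH for 5 min at room temperature, then incubated with compound for 15 min. After 400 uM selenite was added, NADPH fluorescence (Ex 340/Em 450 nm) was followed for 8 min.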
# GALK inh – qHTS Assay for Inhibitors of Human Galactokinase (GALK); Purified GALK, Kinase-Glo residual ATP luminescence; hit rate 0.007% among 270,000; P51570; Potency, µM (doses to about 57.5 µM), without a hit: at the top dose activity change, negative = inhibition, most hits filed as inhibitors; AID 1868, 2009; also: potency is read from the fitted curve at half-maximal effect
#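 Galactose (100 uM) and ATP (35 uM) were turned over by 5 nM GALK for 1 h at RT. Kinase-Glo Plus then converted the remaining ATP into a luminescent signal.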
# Coupling enz – qHTS Assay for Inhibitors of Fructose-1,6-bisphosphate Aldolase from Giardia Lamblia: Coupling assay counterscreen; coupling enzyme system counterscreen, AmpLite Red fluorescence; activity change, negative = inhibition, % at 58.2 µM, hits read low; hit rate 0.67% among 290,000; AID 2472, 2010; in the data active = activity change below about -30%
#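 Activity here indicates interference with the coupling reaction, not aldolase inhibition. Compounds at 57.5 uM final met coupling enzymes for 10 min at RT; substrate and AmpLite Red detection followed, with a 525/598 nm fluorescence read after 20 min.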
# Gal4-VP16 FLuc – VP16 counterscreen qHTS for inhibitors of ROR gamma transcriptional activity; AID 2546, 2010; Potency, µM (titrated, usually from 53.6 µM), for inactives: at the highest dose activity, negative = inhibition, usual class: inhibitors; Drosophila S2 Gal4-VP16 UAS-luciferase, luminescence, 20 h; hit rate 3.5% among 310,000;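 also: Gal4-VP16 expression switched on by copper sulfate through the metallothionein promoter; potency is read from the fitted curve at half-maximal effect; nearly all actives have a fitted effect of over 50% in size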
# * = called active by the depositor; ? = inconclusive; / = not tested or not shown; [ ] = dose if it differs, or a comment. Unless noted, calls follow the shape of the dose curve; as a rule, active = well fitted curve in the direction sought with a large enough effect; inconclusive = small, poorly fitted or top-dose-only effect, or another doubt; inactive = no such curve, though single readings can be large; an effect the other way counts as inactive or inconclusive. % is scaled to controls: 0 for no effect and ±100 for the full control effect.
SMILES,RORgamma inh,TrxR1 substrate,TrxR1 inh,GALK inh,Coupling enz,Gal4-VP16 FLuc
CCCOc1ccc(C(=O)C(c2ccccc2)N2CCOCC2)cc1 (configuration not stated),23%,3%,21%,-2%,0,-4%
O=[N+]([O-])c1ccc(Nc2nc(N/N=C\c3ccc4c(c3)OCO4)nc(N3CCCCC3)n2)cc1,4.5µM*,3%,19%,-1%,-2,?
O=C(Cc1n[nH]c(=O)[nH]c1=O)N/N=C/c1c(O)ccc2ccccc12,30%,5%[57.1 µM],10%[57.1 µM],1%,-1,3%
O=S(=O)(NCCSc1ccccn1)c1ccc(Br)cc1,8.9µM*,6%[57.1 µM],24%[57.1 µM],2%,-17,11µM*
CSc1ccccc1NC(=O)CN1CCN(c2ccccn2)CC1,-1%,-7%,-10%,7%,2,-3%
Cc1ccc(S(=O)(=O)N2CCCCC2)cc1NC(=O)c1nn(C)c(=O)c2ccccc12,/,-1%[57.1 µM],-2%[57.1 µM],/,/,/
CCOc1ccc(C2C(C#N)=C(N)SC(N)=C2C#N)cc1OCC,-28%,-1%,-26%,0%,-22,7.9µM*
CCCCOC(=O)c1nnc(-c2ccccc2)o1,10%,-4%,-11%,-1%,1,-3%
Cc1nn(C)c(C)c1NC(=O)Nc1ccc(Cl)c(Cl)c1,13%,8%[57.1 µM],19%[57.1 µM],1%,-2,8%
CNC(=S)Nc1ccc([N+](=O)[O-])cc1C,-5%,-5%,?,0%,-2,2%
CC(C)(C)c1ccc2c(c1)OC(C(=O)N/N=C\c1ccc[nH]1)CO2 (configuration not stated),7.9µM*,-17%,-12%,-5%,/,5µM*
COC(=O)Cn1c(CN2CCN(c3ccc(F)cc3)CC2)nc2c1c(=O)n(C)c(=O)n2C,-30%,11%[57.1 µM],7%[57.1 µM],2%,3,2.8µM*
COc1ccc(/C=C2\SC(=S)N(CC(=O)Nc3nnc(C)s3)C2=O)cc1,-3%,12%[57.1 µM],10%[57.1 µM],/,-2,-13%
Cc1ccc(S(=O)(=O)N2CCCC2C(=O)OCc2ccccc2)cc1 (configuration not stated),0%,-5%,12%,3%,2,-7%
COc1cccc(CNC(=O)CSc2ncc(S(=O)(=O)c3ccc(C)c(Cl)c3)c(=O)[nH]2)c1,/,-8%[57.1 µM],0%[57.1 µM],/,/,/
CCn1c(SCC(=O)Nc2sc3c(c2C#N)CCCC3)nnc1-c1ccco1,3%,1%,1%,1%,-40*,6%
O=C(NCc1ccccc1)c1ccc(/C=N/O)nc1,5µM*,0%,-4%,0%,2,2%
CC1=NOC(=O)/C1=C/c1ccc(O)cc1,?,1%[57.1 µM],?,-3%,3,?
CC(C)NC(=S)N/N=C/c1c[nH]c2ccccc12,3.5µM*,-9%,-20%,-2%,-2,1.4µM*
Cc1ccc(C2CC2C(=O)NNC(=S)Nc2cccc(C)c2)cc1 (configuration not stated),-16%,2%[57.1 µM],?,-2%,-3,-2%
Cn1nc(-c2ccncc2)nc2c(=O)n(C)c(=O)nc1-2,/,20µM*,20µM*,/,/,/
CCSc1ncc(Cl)c(C(=O)Nc2nnc(CC)s2)n1,/,0%,15%,/,/,/
COc1ccc(-c2nc(S(=O)(=O)c3ccccc3)c(N3CCOCC3)o2)cc1,23%[10 µM],-3%,40µM*,0%,-1,-1%
CN1CCN(C(=O)/C=C/c2ccccc2)CC1,6%,7%,11%,0%,2,2%
CCCn1c(N)c(C(=S)NC(=O)C2CC2)c(=O)n(C)c1=O,3.5µM*,-14%,?,1%,-9,4µM*
SMILES,RORgamma inh,TrxR1 substrate,TrxR1 inh,GALK inh,Coupling enz,Gal4-VP16 FLuc
COc1ccc(OC)c(-n2c(-c3cc(-c4ccco4)[nH]n3)n[nH]c2=S)c1,-5%,-3%[57.1 µM],3%[57.1 µM],2%,0,-10%
COc1cc(OC)cc(C(=O)OC/C(O)=C(\C#N)c2nc3ccccc3[nH]2)c1,6.3µM*,0%,11%,1%,2,18µM*
O=C(COC(=O)CCc1ccc(S(=O)(=O)N2CCOCC2)cc1)NC1CCCC1,-40%,-5%,2%,-4%,8,14%
CCCCNC(=S)Nc1ccc(Oc2ccccc2)cc1,1.4µM*,-8%,3%,0%,6,5.6µM*
Cc1ccc(C(=O)NC(=S)Nc2cccc(NC(=O)c3ccccc3)c2)cc1[N+](=O)[O-],2.5µM*,-14%,-20%,0%,3,3.5µM*
Cc1nc(Oc2ccccc2)c2ccccc2n1,-27%,19%[57.1 µM],-9%,0%,3,1%
CN(C)CCCN(C(=O)c1ccc(S(=O)(=O)N2CCc3ccccc3C2)cc1)c1nc2ccc(F)cc2s1,?,2%,29%,-4%,1,11µM*
Nc1nc(-c2ccc(NC(=O)c3ccco3)cc2)cs1,10µM*,-3%[57.1 µM],-7%,/,0,?
CCC(=O)N1CCc2cc(S(=O)(=O)NC(Cc3ccccc3)C(=O)Nc3ccc(C)cc3)ccc21 (configuration not stated),/,-1%,6%,/,/,/
Cc1nnc(NC(=O)CSC2=NN3CCCC(=O)N=C3S2)s1,4%,3%,28%,-1%,2,-8%
CC(C)c1ccc(-c2csc3nc[nH]c(=O)c23)cc1,?,-7%,14%,4%,9,-11%
CN(C)CCN(C(=O)CCS(=O)(=O)c1ccccc1)c1nc2c(F)cccc2s1,-4%,-8%,25µM*,1%,0,-1%
Oc1ccccc1-c1cc(C(F)(F)C(F)F)nc(-c2ccccc2)n1,-35%,-9%,16%,-3%,0,-6%
Cc1sc2ncnc(NCC3CCCO3)c2c1C (configuration not stated),37%,-7%,-10%,-4%,/,?
O=C(Nc1nccs1)c1ccc(COc2c(F)c(F)cc(F)c2F)cc1,11µM*,-1%,12%,2%,-1,-13%
COc1ccc(NC(=O)Nc2ccc(F)cc2)c(C)c1,3%,10%,51%,-1%,4,-8%
COc1ccc(CNC(=O)COC(=O)c2cc(-c3ccco3)nc3ccccc23)cc1,5%,/,/,1%,-2,9%
COc1ccccc1Nc1nc(N)nc(CN2CCC(Cc3ccccc3)CC2)n1,8.9µM*,-2%,4%,-3%,2,?
